PubChem BioAssay (NCATS)
Inconclusive results are not listed. Calls of active or inactive are those of the source. Unless noted, calls come from the whole dose curve; as a rule, active = well fitted curve in the direction sought with a large enough effect; inconclusive = small, poorly fitted or top-dose-only effect, or another doubt; inactive = no such curve, though single readings can be large; an effect the other way counts as inactive or inconclusive.

Legend:
[1] = Validation of Assay for Modulators of Lamin A Splicing (AID 1459; active = well fitted curve in the direction sought with a large enough effect in the signal ratio; the % refers to the signal ratio;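 note: cells exposed to compound for two days before reading; 0% is about no effect; ratio rise marks activators and ratio drop marks inhibitors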)
How it was run: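 S3 HeLa stably expressing lamin A-EGFP splicing minigene and DsRed2, 600 cells/well in Opti-MEM with 2% FBS, treated 48 h at 37C; laser-scanning cytometry gives GFP/RFP total intensity ratio; ancitabine positive control, 0.5% DMSO vehicle.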

[2] = qHTS Assay for Lipid Storage Modulators (AID 1519; calls by dose curve; for activity change, negative = inhibition: % is set by controls: 0 for no effect and ±100 for the full control effect); conditions: Drosophila S3 cells, BODIPY lipid droplet/cell ratio, laser cytometry, cells loaded with oleic acid; for activity change, negative = inhibition: at 57.5 µM (top of the series)
How it was run: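 Cells seeded at 5,000 per well were treated with compounds over a concentration series and loaded with oleic acid (400 uM, as added). Lipid droplet fluorescence (488 nm excitation, 500-530 nm channel) was read by laser-scanning cytometry and normalized to 20 uM Triacsin C.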

[3] = target: DNA repair nuclease/redox regulator APEX1 (Homo sapiens) (UniProt P27695); test: qHTS Validation Assay for Inhibitors of the Human Apurinic/apyrimidinic Endonuclease 1 (APE1) (AID 1705; note: potency is the fitted concentration of half-maximal effect;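 for activity change, negative = inhibition: TAMRA fluorescence gain over two minutes as APE1 cuts a quenched THF abasic duplex; % is set by controls: 0 for no effect and ±100 for the full control effect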)
How it was run: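 Fluorogenic double-stranded THF abasic-site substrate (5'-TAMRA/3'-BHQ-2), 50 nM final. Enzyme preincubated with compound 15 min at room temperature, then substrate added. Kinetic fluorescence (ex 525/em 598 nm) read three times at 60 s intervals; activity taken as third-minus-first read difference.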

[4] = Counterscreen for APE1 Inhibitors: Fluorescent Dye Displacement Validation Assay (AID 1707); note: potency is the fitted concentration of half-maximal effect;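 for activity change, negative = inhibition: plate controls were ThO with dsDNA and no compound for no effect and ThO without dsDNA for full effect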
How it was run: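 Compounds are scored by their ability to displace Thiazole Orange (250 nM) from a 50 nM TAMRA-tagged duplex bearing a tetrahydrofuran abasic site. Buffer is 50 mM Tris-HCl pH7.5, 50mM NaCl, 2 mM MgCl2, 0.01% Tween-20.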

[5] = target: Endonuclease 4 (Escherichia coli (strain K12)) (UniProt P0A6C1); test: Counterscreen for APE1 Inhibitors: qHTS Validation Assay for Inhibitors of Endonuclease IV (AID 1708); note: % is set by controls: 0 for no effect and ±100 for the full control effect
How it was run: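 Concentration-response counterscreen run identically to the APE1 assay: 15 min room-temperature preincubation of 2 nM enzyme with compound, reaction started with 50 nM quenched abasic DNA, progress taken from kinetic fluorescence.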

[6] = qHTS for differential inhibitors of proliferation of Plasmodium falciparum line 3D7 (AID 1876);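 note: parasite growth measured after three days of culture; 0% = vehicle wells and -100% = reference inhibitor wells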
[7] = qHTS for differential inhibitors of proliferation of Plasmodium falciparum line D10 (AID 1877);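 note: parasites grown with compound for 72 h before DNA staining; plate controls were vehicle wells for no effect and reference inhibitor wells for full effect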
[8] = qHTS for differential inhibitors of proliferation of Plasmodium falciparum line Dd2 (AID 1882); conditions: Potency: Plasmodium falciparum Dd2 proliferation inhibition;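 note: plate controls were DMSO vehicle for no effect and 0.29 µM artemisinin for full effect; nearly all actives have a fitted effect of over 65% in size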
How it was run: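 Dd2-infected erythrocytes (0.3% parasitemia, 2.5% hematocrit final) incubated with compound 72 h at 37 C, 5% CO2; lysed with saponin/Triton buffer containing SYBR Green I, incubated overnight in the dark, then read by fluorescence (485/535 nm). Normalized to 0.29 uM artemisinin and DMSO.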

[9] = qHTS for differential inhibitors of proliferation of Plasmodium falciparum line HB3 (AID 1886); conditions: Potency: Plasmodium falciparum HB3 proliferation inhibition;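 note: parasites grown with compound for 72 h before SYBR Green readout; plate controls were vehicle for no effect and reference inhibitor for full effect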
[10] = target: Ferritin light chain (Equus caballus) (UniProt P02791); test: qHTS Validation Assay for Identification of Novel General Anesthetics (AID 2323); note: % is set by controls: 0 for no effect and ±100 for the full control effect
How it was run: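 Horse-spleen apoferritin (10 uM) in PBS with 50% saturated 1-aminoanthracene; compounds pin-transferred, 10 min at room temperature. Fluorescence read at 380/535 nm, normalized to free 1-AMA and 1-AMA/apoferritin values; four-parameter Hill fit.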

[11] = Validation screen for small molecules that induce DNA re-replication in MCF 10A normal breast cells (AID 463097); note: 0% is about no effect; nearly all actives have a fitted effect of over 60% in size
How it was run: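 MCF 10A cells exposed to compound 48 hr at 37 C, 5% CO2, then Hoechst-stained 40 min. Laser-scanning imaging of nuclear DNA content (405 nm ex, 500-530 nm em); re-replication scored as rise in nuclei with elevated fluorescence intensity.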

[12] = Quantitative high throughput screen for delayed death inhibitors of the malarial parasite plastid, 96 hour incubation (AID 488745); note: % is set by controls: 0 for no effect and ±100 for the full control effect; nearly all actives have a fitted effect of over 70% in size
How it was run: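 Luciferase-expressing P. falciparum in erythrocytes (2% hematocrit, 0.1% parasitemia) incubated with compound for 96 h at 37 C, 5% CO2, in RPMI 1640 with 0.5% Albumax. Growth inhibition read as decreased luminescence.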

[13] = Quantitative high throughput screen for delayed death inhibitors of the malarial parasite plastid, 48 hour incubation (AID 488752); note: % is set by controls: 0 for no effect and ±100 for the full control effect; nearly all actives have a fitted effect of over 65% in size
How it was run: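 Erythrocytes infected with firefly luciferase-expressing P. falciparum (2% hematocrit, 0.1% parasitemia) cultured with compound for 48 h at 37 C, 5% CO2, in RPMI 1640/0.5% Albumax. Growth inhibition read as loss of luminescence.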

[14] = target: M-phase phosphoprotein 8 (Homo sapiens) (UniProt Q99549); test: qHTS Validation Assay for Inhibitors for MPP8 Chromodomain Interactions with Methylated Histone Tails (AID 488949); note: top concentration of the series differs between compounds; % is set by controls: 0 for no effect and ±100 for the full control effect; nearly all actives have a fitted effect of over 55% in size
How it was run: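 MPP8 (50 nM) was pre-bound to 50 nM biotinylated H3(1-18)K9me3 peptide in PBS pH 7.4 with 0.01% Tween-20. Compounds were then added for 30 min at room temperature, and complex disruption was read by AlphaScreen with streptavidin donor and nickel-chelate acceptor beads.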

[15] = target: Transient receptor potential cation channel subfamily V member 1 (Homo sapiens) (UniProt Q8NER1); test: HTS Assay for Compounds that Act as Enhancers of the Vanilloid Receptor 1 (AID 488979); note: 0% is about no effect
How it was run: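 TRPV1-expressing cells loaded with Fluo-8 calcium dye; compounds added and calcium influx read kinetically for 3 min (agonist phase), then capsaicin at EC20 added and read 2 min more for enhancement. Fluorescence ex 480/em 520 nm.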

[16] = target: Thyrotropin receptor (Homo sapiens) (UniProt P16473); test: qHTS Assay for Antagonists of the Thyroid Stimulating Hormone Receptor (AID 488980); note: 0% is about no effect
How it was run: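 TSHR-transfected HEK293 cells (2000/well) in HEPES-buffered HBSS with 70 uM RO 20-1724 were stimulated with 4 nM TSH (EC80, final) in the presence of compound. cAMP was measured by HTRF competition after lysis and 30 min at RT.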

[17] = target: Thyrotropin-releasing hormone receptor (Homo sapiens) (UniProt P34981); test: qHTS for Small Molecule Agonists and Allosteric Enhancers of Human TRH Receptor: Validation Screen for Agonists (AID 493127;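 active = calcium activation more than 3 SD above the typical response in the agonist read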; note: 0% is about no effect); conditions: TRH receptor agonist cell assay; at 2 µM; stronger effect = higher value
How it was run: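 TRHR cells loaded with fluo-8 calcium dye; FDSS kinetic fluorescence (Ex 480/Em 530) read at 1 s/cycle after 23 nL compound addition. Agonist-mode calcium response recorded before the 10 nM TRH (EC20) addition.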

[18] = target: Galactokinase (Homo sapiens) (UniProt P51570); test: qHTS Validation Assay for Inhibitors of Human Galactokinase (GALK) (AID 493189); note: 0% is about no effect
How it was run: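 GALK (5 nM) with 35 uM ATP and 100 uM galactose in HEPES pH 8.0 with MgCl2, NaCl, DTT and BSA. Reaction ran 1 h at room temperature. Residual ATP read by Kinase-Glo Plus luminescence.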

[19] = Validation screen for small molecules that induce DNA re-replication in SW480 colon adenocarcinoma cells (AID 504364); note: 0% is about no effect
How it was run: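 SW480 cells (250/well) exposed 48 h at 37 C, 5% CO2, then Hoechst-stained 40 min. Nuclear DNA content imaged by fluorescence scanning (405 nm excitation, 500-530 nm emission); re-replication scored as increased nuclei with elevated intensity.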

[20] = target: Voltage-gated inwardly rectifying potassium channel KCNH2 (Homo sapiens) (UniProt Q12809); test: qHTS Assay for Small Molecule Inhibitors of the Human hERG Channel Activity (AID 588834);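 note: top concentration of the series differs between compounds; % is set by controls: 0 for no effect and ±100 for the full control effect; lower thallium flux fluorescence means stronger hERG block; nearly all actives have a fitted effect of over 50% in size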
How it was run: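 U2OS cells BacMam-transduced with hERG, 2000 cells/well, compound ~10 min at 37 °C before stimulation buffer. FluxOR thallium flux fluorescence read kinetically on FDSS; decrease indicates block; AC50 from Hill fits.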

[21] = measured here: cell count channel max response
[22] = measured here: lipid channel max response

Chain of M-phase phosphoprotein 8 (Homo sapiens) (Q99549 whole entry, looked up): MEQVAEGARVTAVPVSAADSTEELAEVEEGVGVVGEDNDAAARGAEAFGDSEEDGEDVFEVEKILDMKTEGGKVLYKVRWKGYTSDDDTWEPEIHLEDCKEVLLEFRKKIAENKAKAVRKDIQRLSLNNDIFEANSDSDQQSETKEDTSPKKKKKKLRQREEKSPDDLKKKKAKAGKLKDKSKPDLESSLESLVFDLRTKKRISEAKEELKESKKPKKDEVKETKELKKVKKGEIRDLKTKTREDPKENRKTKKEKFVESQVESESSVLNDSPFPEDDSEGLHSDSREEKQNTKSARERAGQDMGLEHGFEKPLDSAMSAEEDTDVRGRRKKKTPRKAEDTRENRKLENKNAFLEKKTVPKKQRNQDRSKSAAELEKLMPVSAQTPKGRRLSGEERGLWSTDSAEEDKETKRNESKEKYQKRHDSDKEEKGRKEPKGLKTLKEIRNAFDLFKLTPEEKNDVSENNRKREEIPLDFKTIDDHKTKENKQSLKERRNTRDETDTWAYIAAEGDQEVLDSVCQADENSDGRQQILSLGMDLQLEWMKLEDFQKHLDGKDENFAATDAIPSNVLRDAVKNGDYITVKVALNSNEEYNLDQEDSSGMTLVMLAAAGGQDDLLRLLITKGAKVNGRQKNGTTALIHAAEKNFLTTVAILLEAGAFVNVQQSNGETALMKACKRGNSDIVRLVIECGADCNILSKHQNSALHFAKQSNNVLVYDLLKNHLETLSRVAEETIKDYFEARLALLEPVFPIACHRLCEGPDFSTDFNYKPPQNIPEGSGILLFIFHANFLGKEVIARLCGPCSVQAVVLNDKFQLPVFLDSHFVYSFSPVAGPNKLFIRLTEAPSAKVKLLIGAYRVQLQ
Chain of Voltage-gated inwardly rectifying potassium channel KCNH2 (Homo sapiens) (Q12809 whole entry, looked up): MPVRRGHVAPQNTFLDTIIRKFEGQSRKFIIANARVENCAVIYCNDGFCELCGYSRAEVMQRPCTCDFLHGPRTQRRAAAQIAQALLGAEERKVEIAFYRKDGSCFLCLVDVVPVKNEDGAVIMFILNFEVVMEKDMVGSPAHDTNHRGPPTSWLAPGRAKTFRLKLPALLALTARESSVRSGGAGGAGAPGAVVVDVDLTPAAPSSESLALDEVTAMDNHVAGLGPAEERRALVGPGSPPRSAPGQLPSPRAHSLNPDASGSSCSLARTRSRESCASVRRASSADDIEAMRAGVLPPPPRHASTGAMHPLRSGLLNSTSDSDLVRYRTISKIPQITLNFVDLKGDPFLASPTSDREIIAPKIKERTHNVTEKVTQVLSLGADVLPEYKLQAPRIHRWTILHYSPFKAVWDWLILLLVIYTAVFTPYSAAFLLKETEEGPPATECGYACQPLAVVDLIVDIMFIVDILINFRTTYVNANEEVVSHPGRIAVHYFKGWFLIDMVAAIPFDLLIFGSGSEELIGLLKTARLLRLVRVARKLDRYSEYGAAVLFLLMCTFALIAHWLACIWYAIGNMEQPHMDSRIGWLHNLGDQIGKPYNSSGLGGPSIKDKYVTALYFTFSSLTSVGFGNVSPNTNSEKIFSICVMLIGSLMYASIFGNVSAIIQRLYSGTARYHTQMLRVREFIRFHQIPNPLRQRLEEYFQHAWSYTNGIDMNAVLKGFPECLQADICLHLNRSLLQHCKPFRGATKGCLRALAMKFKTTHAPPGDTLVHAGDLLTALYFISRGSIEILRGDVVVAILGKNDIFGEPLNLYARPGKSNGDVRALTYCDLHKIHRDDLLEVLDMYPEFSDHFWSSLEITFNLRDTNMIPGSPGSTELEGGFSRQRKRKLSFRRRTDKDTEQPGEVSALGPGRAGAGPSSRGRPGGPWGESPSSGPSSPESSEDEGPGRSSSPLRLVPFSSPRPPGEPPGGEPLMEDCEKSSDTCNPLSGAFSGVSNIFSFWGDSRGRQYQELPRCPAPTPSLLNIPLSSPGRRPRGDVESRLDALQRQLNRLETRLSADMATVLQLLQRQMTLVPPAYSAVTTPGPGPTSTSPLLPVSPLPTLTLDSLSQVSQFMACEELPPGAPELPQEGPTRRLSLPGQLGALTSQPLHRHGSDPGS
Chain of Thyrotropin-releasing hormone receptor (Homo sapiens) (P34981 whole entry, looked up): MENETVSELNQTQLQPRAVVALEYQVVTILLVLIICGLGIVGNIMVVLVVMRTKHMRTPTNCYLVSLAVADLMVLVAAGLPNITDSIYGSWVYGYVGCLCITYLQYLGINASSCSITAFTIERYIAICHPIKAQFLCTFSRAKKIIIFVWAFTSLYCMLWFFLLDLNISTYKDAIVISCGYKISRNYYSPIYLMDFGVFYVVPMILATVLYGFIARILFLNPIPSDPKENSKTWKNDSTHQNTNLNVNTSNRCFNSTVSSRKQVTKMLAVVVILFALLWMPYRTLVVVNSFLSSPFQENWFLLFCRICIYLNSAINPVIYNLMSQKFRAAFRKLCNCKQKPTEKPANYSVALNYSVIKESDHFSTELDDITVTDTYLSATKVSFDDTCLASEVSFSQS
Chain of Thyrotropin receptor (Homo sapiens) (P16473 whole entry, looked up): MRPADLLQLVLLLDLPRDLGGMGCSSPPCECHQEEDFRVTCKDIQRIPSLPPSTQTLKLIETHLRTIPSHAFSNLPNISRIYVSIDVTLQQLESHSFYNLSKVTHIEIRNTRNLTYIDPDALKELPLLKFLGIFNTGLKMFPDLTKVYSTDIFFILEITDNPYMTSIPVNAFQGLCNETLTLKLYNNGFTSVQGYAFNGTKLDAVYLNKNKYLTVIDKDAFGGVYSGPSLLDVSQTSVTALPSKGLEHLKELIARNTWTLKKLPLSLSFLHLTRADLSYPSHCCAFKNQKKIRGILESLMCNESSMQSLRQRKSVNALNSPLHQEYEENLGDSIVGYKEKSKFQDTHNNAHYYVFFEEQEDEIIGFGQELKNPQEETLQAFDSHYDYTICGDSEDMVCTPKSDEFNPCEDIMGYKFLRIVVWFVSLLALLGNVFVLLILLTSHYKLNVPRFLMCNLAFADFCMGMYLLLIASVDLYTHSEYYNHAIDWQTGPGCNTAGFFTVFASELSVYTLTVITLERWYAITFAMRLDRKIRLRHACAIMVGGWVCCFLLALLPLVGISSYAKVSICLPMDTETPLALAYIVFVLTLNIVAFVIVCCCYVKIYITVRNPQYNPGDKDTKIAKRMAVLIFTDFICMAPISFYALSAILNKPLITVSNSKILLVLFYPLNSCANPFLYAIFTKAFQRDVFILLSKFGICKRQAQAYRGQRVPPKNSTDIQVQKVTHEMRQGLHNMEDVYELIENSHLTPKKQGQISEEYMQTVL
Chain of Galactokinase (Homo sapiens) (P51570 whole entry, looked up): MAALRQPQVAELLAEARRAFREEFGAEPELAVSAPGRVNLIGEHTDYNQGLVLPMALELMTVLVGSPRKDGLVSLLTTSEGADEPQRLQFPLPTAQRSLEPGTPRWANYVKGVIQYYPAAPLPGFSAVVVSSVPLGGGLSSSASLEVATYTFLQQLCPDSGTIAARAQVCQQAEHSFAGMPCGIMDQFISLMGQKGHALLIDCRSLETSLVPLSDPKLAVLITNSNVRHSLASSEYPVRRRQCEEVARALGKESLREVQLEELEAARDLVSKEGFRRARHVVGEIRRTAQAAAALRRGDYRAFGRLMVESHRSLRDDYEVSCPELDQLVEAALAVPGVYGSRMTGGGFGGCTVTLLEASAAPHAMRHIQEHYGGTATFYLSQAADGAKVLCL
Chain of DNA repair nuclease/redox regulator APEX1 (Homo sapiens) (P27695 whole entry, looked up): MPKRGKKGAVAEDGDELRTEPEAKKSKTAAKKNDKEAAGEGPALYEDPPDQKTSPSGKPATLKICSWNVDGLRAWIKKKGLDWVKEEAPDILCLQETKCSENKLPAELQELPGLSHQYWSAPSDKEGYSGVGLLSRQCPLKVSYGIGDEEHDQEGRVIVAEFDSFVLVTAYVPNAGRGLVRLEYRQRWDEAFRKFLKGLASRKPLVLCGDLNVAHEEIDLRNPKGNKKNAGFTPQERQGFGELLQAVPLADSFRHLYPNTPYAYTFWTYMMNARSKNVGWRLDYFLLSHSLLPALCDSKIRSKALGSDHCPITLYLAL
Chain of Ferritin light chain (Equus caballus) (P02791 2-175 limits assumed): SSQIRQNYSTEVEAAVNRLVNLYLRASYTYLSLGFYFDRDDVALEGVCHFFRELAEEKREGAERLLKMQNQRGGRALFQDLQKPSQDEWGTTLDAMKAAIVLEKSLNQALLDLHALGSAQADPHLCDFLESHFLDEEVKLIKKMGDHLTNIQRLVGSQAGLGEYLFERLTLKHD
Chain of Transient receptor potential cation channel subfamily V member 1 (Homo sapiens) (Q8NER1 whole entry, looked up): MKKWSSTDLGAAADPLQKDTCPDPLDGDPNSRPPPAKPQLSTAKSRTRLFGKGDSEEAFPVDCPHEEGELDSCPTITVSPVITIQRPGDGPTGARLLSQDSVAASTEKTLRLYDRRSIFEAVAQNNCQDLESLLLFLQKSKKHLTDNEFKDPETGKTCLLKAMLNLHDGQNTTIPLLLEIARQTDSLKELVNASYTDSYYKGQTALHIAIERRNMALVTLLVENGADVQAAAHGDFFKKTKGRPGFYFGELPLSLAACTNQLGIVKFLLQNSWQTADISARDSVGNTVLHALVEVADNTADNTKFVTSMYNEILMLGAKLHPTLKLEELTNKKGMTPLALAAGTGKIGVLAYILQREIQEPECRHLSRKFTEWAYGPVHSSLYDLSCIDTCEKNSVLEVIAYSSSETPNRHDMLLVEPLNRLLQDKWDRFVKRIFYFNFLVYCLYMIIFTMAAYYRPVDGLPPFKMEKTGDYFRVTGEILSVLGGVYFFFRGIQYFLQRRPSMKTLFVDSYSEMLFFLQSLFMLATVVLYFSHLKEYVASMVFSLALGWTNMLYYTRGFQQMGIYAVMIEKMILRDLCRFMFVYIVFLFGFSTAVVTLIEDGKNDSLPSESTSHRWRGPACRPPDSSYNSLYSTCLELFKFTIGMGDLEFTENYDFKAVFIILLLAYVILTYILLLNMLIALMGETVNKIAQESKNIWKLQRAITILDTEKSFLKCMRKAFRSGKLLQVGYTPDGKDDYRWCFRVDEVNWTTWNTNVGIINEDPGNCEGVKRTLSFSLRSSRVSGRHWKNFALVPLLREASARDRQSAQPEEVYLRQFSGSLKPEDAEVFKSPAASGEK

O=C(Cc1ccc(Cl)c(Cl)c1)OCCN1CCCC1
inactive: outcome [1] | activity change, negative = inhibition [2] 1.23% | Potency [3] | Potency [4] | outcome [5] | Potency [6] | Potency [7] | Potency [8] | Potency [9] | outcome [10] | outcome [11] | Potency [12] | Potency [13] | Potency [14] | outcome [15] | outcome [16] | activation [17] 1.06% | outcome [18] | outcome [19] | Potency [20]
-1.75%: max response [2, 21]
-0.355%: max response [2, 22]

CC(N)=NCCCC(N)C(=O)O (configuration not stated)
inactive: outcome [1] | Potency [3] | Potency [4] | outcome [5] | Potency [6] | Potency [7] | Potency [8] | Potency [9] | outcome [10] | outcome [11] | Potency [12] | Potency [13] | Potency [14] | outcome [15] | outcome [16] | activation [17] 0.938% | outcome [18] | outcome [19] | Potency [20]

CCCCCCCCCCCCCCC/C=C/[C@@H](O)[C@H](NC(=O)CCCCCCCCCCCCC)OC (tested in a mixture with another compound)
inactive: outcome [1] | Potency [3] | Potency [4] | outcome [5] | Potency [6] | Potency [7] | Potency [8] | Potency [9] | outcome [10] | outcome [11] | Potency [12] | Potency [13] | Potency [14] | outcome [15] | outcome [16] | activation [17] 1.19% | outcome [18] | outcome [19] | Potency [20]

CC(=O)[C@@]1(O)CC[C@H]2C3CCC4=CC(=O)CC[C@]4(C)C3CC[C@@]21C (some centres not stated)
inactive: outcome [1] | activity change, negative = inhibition [2] 1.08% | Potency [3] | Potency [4] | Potency [7] | Potency [8] | outcome [10] | outcome [11] | Potency [12] | Potency [13] | Potency [14] | outcome [15] | outcome [16] | activation [17] 1.5% | outcome [18] | outcome [19] | Potency [20]
-12.2%: max response [2, 21]
-12.4%: max response [2, 22]

N.N.N.N.N.N.N.N.N.N.N.N.N.N.O.O.[Cl-].[Cl-].[Cl-].[Cl-].[Cl-].[Cl-].[Ru].[Ru].[Ru]
active: Potency [3] 35.5 µM | Potency [4] 20 µM
inactive: outcome [1] | activity change, negative = inhibition [2] 3.46% | outcome [11] | Potency [12] | Potency [13] | outcome [15] | activation [17] 1.06% | outcome [18] | outcome [19] | Potency [20]
45.1%: max response [2, 22]
40.4%: max response [2, 21]

CC(=O)O[C@H]1C[C@@H]2CCC3C(CC[C@@]4(C)[C@H]3C[C@H]([N+]3(C)CCCCC3)[C@@H]4OC(C)=O)[C@@]2(C)C[C@@H]1[N+]1(C)CCCCC1 (some centres not stated)
-31.8%: max response [2, 21]
-31.3%: max response [2, 22]
inactive: outcome [1] | activity change, negative = inhibition [2] 0.655% | Potency [3] | Potency [4] | outcome [5] | Potency [8] | Potency [9] | outcome [10] | outcome [11] | Potency [13] | Potency [14] | outcome [15] | outcome [16] | activation [17] 0.25% | outcome [18] | outcome [19] | Potency [20]
